Source: ChEMBL document CHEMBL4513149, “CO-ADD screening of MMV (CH) - MMV compounds” (2021)
Entries with a potency or affinity are not part of this list.

Assays:
Klebsiella pneumoniae = conditions: Concentration 20 uM; ASSAY_TEST Inhibition of Bacterial Growth; detection method Absorption (OD600); MEDIA CAMHB; plate type 384well; NBS; CORNING #3640; time 18 hr
Candida albicans = conditions: 20 µM
Cryptococcus neoformans = conditions: Concentration 20 uM; ASSAY_TEST Inhibition of Fungal Growth; detection method Resazurin; Absorption (OD600-OD570); plate type 384well; NBS; CORNING #3640

| Compound | Inhibition (Klebsiella pneumoniae) | Inhibition (Candida albicans) | Inhibition (Cryptococcus neoformans) |
| --- | --- | --- | --- |
| Cc1cc2ccccc2n1CC(=O)N1CC(C(=O)N2CCCCC2)Oc2ccccc21 (configuration not stated) | 14.31% | 4.16% | -5.34% |
| O=C(C1CCN(c2nnnn2-c2ccccc2)CC1)N1CCc2ccccc2C1 | 12.73% | 2.89% | -8.99% |
| COc1ccc(-c2cncc3ccc(C(=O)NCCCn4ccnc4)nc23)cc1 | 3.32% | 4.61% | -8.59% |
| CN1CCN(c2nccc3[nH]c(-c4cccc(F)c4)cc23)CC1 | 12.23% | 5.85% | 5.1% |
| C[C@H](C(N)=O)N1CCCC[C@@H]1c1ccc(OCc2cccc(F)c2)cc1 | 9.46% | 2.97% | -6.98% |
| COc1cc(OC)cc(C(=O)NCC2Cc3cc(Cl)cc(-c4ccncc4)c3O2)c1 (configuration not stated) | 8.14% | 4.34% | -5.78% |
| CNc1nnc(Sc2cnn(-c3ccccc3)c(=O)c2Cl)s1 | 0.48% | 4.99% | -9.44% |
| c1ccc2c(c1)CN(CC1CC1)CC1(CCN(Cc3c[nH]c4cnccc34)CC1)O2 | 8.97% | 4.16% | -4.09% |
| CNC1C(OC2C(OC3C(O)C(O)C(NC(=N)N)C(O)C3NC(=N)N)OC(C)C2(O)C=O)OC(CO)C(O)C1O.CNC1C(OC2C(OC3C(O)C(O)C(NC(=N)N)C(O)C3NC(=N)N)OC(C)C2(O)C=O)OC(CO)C(O)C1O.O=S(=O)(O)O.O=S(=O)(O)O.O=S(=O)(O)O (configuration not stated) | -10.2% | 2.09% | -8.51% |
| COC(=O)c1ccc(F)cc1NS(=O)(=O)c1cccc(-c2cnn(Cc3ccccc3)c2)c1 | 14.02% | 6.83% | 12.85% |
| Cc1cnc(N2CCN[C@@H](Cc3ccccc3)C2)nc1Oc1ccc(-n2ccnc2)cc1.Cl | 8.14% | 2.69% | -5.74% |
| Cc1cc(NC(=O)c2ccc(S(=O)(=O)N(Cc3ccccc3)C(C)C)cc2)no1 | 8.9% | 1.89% | -4.62% |
| CCCn1nnc(NC(=O)COc2ccc(C3CCCCC3)cc2)n1 | 4.73% | 21.8% | -8.36% |
| FC(F)(F)c1cccc(-c2nc3c(NCc4ccncc4)nccc3[nH]2)c1 | 6.33% | 3.63% | 5.66% |
| Nc1nc(N)c2c3c(sc2n1)CN(Cc1ccccc1)CC3 | 10.27% | 2.79% | -1.76% |
| Clc1ccc(CCNc2cc(-c3ccccc3)nc3ncnn23)cc1 | 8.91% | 16.3% | -16.06% |
| NC(=O)c1cc(Br)ccc1OCCOc1ccccc1 | 10.17% | 10.7% | -9.83% |
| O=C(c1[nH]nc2c1CCCC2)N1CCN(Cc2ccc3c(c2)OCO3)CC1 | 7.71% | 2.93% | -11.77% |
| Cc1cc(C)c2cc(C(=O)NC3CCCCCCC3)[nH]c2c1 | 18.42% | 3.94% | -6.05% |
| COc1cc(C2=NCCN2)ccc1-n1cc(-c2cccc(C3=NCCN3)c2)nn1.O=CO.O=CO | 8.01% | 2.32% | 7.56% |
| CCCCc1ccc(NC(=O)Nc2ccc(O[C@H]3CCCC[C@@H]3N(C)c3ccccc3)c(F)c2)cc1 | 12.88% | 1.16% | -1.2% |
| COc1ccc(-c2nn(C(C)C)c3ncnc(N)c23)cc1OC | 10.07% | 2.58% | -0.18% |
| COC(=O)C1=C(C)NC(C)=C(C(=O)OC(C)C)C1c1cccc2nonc12 (configuration not stated) [ISRADIPINE] | 6.29% | 4.19% | -10.15% |
| NCC(=O)N1CCn2c(nc(-c3ccccc3)c2Nc2ccc3c(c2)OCO3)C1 | 4.52% | 3.31% | 7.53% |
| CN1CCCN(C(c2ccccc2)c2ccc(Cl)cc2)CC1 (configuration not stated) [HOMOCHLORCYCLIZINE] | 10.44% | 2.84% | -6.27% |
| CCc1ccccc1-n1c(C)cn2c3c(=O)n(C(C(=O)OC)C(C)C)c(=O)n(C)c3nc12 (configuration not stated) | 8.42% | 0.33% | -8.91% |
| CCOc1ccccc1NC(C)C(=O)Nc1cc(C(F)(F)F)ccc1N1CCOCC1 (configuration not stated) | 14.66% | 4.33% | -7.7% |

| Compound | Inhibition (Klebsiella pneumoniae) | Inhibition (Candida albicans) | Inhibition (Cryptococcus neoformans) |
| --- | --- | --- | --- |
| Cc1ccccc1CN1CCC(O)(c2ccc(Cl)c(C(F)(F)F)c2)CC1 | 11.69% | 3.22% | -6.41% |
| CCn1cnc2c(Nc3cc(F)cc(F)c3)nc(C#N)nc21 | 8.51% | 3.4% | -1.23% |
| Cc1ccc2nc(Cl)c(CNCc3cccs3)cc2c1 | 1.61% | 2.37% | -15.9% |
| Cl.NCCCC(N)(C(=O)O)C(F)F.O (configuration not stated) [EFLORNITHINE HYDROCHLORIDE] | 11.19% | 2.7% | -9.22% |
| CCOc1ccc(OCC(=O)Nc2cc(C)cc(C)c2)cc1 | 6.85% | 9.23% | -6.41% |
| O=S(=O)(c1ccc(Cl)cc1)N1CCN(C(=S)NCc2ccco2)CC1 | 5.39% | 4.22% | -0.21% |
| Cl.c1ccc(C[C@@H]2CN(c3nccc(Oc4ccc(-n5ccnc5)cc4)n3)CCN2)cc1 | 13.63% | 3.57% | -6.59% |
| Cl.Cn1ccnc1CNCCS(=O)(=O)c1cccc(Nc2ccc(-c3cccc(F)c3)cn2)c1 | 13.22% | 4.46% | -9.08% |
| CNC(=O)c1cc(S(=O)(=O)N2CCN(c3ccccn3)CC2)cs1 | 10.77% | 2.91% | -8.81% |
| Clc1ccc(-n2cc(COc3ccnc4ccccc34)nn2)cc1 | 12.62% | 3.14% | -4.84% |
| COCC(C)NC(=O)CSc1ncnc2sc(-c3ccccc3)cc12 (configuration not stated) | 18.05% | 9.04% | 0.58% |
| O=C1Nc2ccc(Br)cc2C12NCCc1c2[nH]c2ccccc12 (configuration not stated) | 4.49% | 2.19% | -1.68% |
| COc1cc(Br)cc2cc(C(=O)Nc3cccc(C(F)(F)F)c3)c(=O)oc12 | 7.93% | 3.09% | -6.76% |
| CN1CCN(c2nccc3nc(-c4ccc(F)c(F)c4)[nH]c23)CC1 | 17.85% | 1.66% | -6.31% |
| O=C(NCCN1CCCC1)c1cc(NCCCCN2CCC(F)(F)CC2)nc2ccc(Cl)cc12 | 15.7% | 2.73% | 24.05% |
| Cc1ncc(-c2ccnc(Nc3ccc(S(C)(=O)=O)cc3)n2)n1C(C)C [AZD-5438] | 16.86% | 6.64% | -6.72% |
| COc1ccc(-c2cc(NC(=O)c3ccc(F)cc3Cl)ccc2OC)cc1 | 14.44% | 5.2% | 8.48% |
| COc1ccc(-c2cnc3ccc(N4CCCC4)nn23)cc1OC | 12.07% | 4.32% | -8.28% |
| CC(C)C(Oc1cccc2ccccc12)C(=O)O (configuration not stated) | 6.53% | 8.4% | 4.84% |
| C[C@H](C(N)=O)N1CCCC[C@H]1c1ccc(OCc2cccc(F)c2)cc1 | 11.66% | 2.64% | -9.53% |
| CS(=O)(=O)Cc1nc2ccccc2oc1=O | 16.91% | 1.55% | -16.09% |
| CCc1ccc(C(NCc2nc(N)nc(N(C)C)n2)C(C)C)cc1 (configuration not stated) | -6.55% | 5.01% | -4.27% |
| CC1(C)Cc2c(c(N3CCOCC3)nc3snc(Br)c23)CO1 | 3.58% | 13.1% | -2.44% |
| CC(C)=CCC/C(C)=C\CNCCNC1C2CC3CC(C2)CC1C3 (configuration not stated) | 18.7% | 2.31% | 16.24% |
| CCNC(=O)C(C)Nc1nc(-c2cccnc2)nc2sc(C)c(C)c12 (configuration not stated) | -9.71% | 5.77% | -4.41% |
| COC(=O)c1cccc2oc(-c3cccc(OC)c3NC(=O)c3cc(-c4ccccc4)on3)nc12 | 13.16% | 8.19% | -3.51% |
| CNc1cc(C)nc(C2CN(C(=O)c3n[nH]c4ccccc34)CCO2)c1 (configuration not stated) | 20.78% | 2.95% | -9.16% |
